Laboratory results as given in PubChem BioAssay (NCATS).
Records with an inconclusive call do not appear. A call without a number means that no potency is given here. Unmarked numbers belong to inactive results. Active and inactive are the calls of the source. Calls follow the shape of the dose curve; as a rule, active = well fitted curve in the direction sought with a large enough effect; inconclusive = small, poorly fitted or top-dose-only effect, or another doubt; inactive = no such curve, though single readings can be large; an effect the other way counts as inactive or inconclusive.

Key:
[1] = Primary qHTS for inhibitors of nuclear receptor binding SET domain protein 2 (NSD2) in an isogenic RCH-ACV NSD2 p.E1099K mutant (9B) (AID 1645876)
[2] = Primary qHTS for inhibitors of nuclear receptor binding SET domain protein 2 (NSD2) in an RCH-ACV wild type WT cells (2C) (AID 1645877)
Also: nearly all actives have a fitted effect of over 70% in size.

Structure (SMILES)	Potency [1]	Potency [2]	activity change, negative = viability loss [1]	activity change, negative = cell killing [2]
O=C(/C=C/c1ccc(O)cc1)OCC1=CC2OC(=O)C3=CO[C@@H](O[C@@H]4O[C@H](CO)[C@@H](O)[C@H](O)[C@H]4O)[C@H]1[C@@H]32 (stereo partly drawn)	inactive	inactive		
CC1CC(O)CC(C)(C)C1(O)CCO (stereo not drawn)	inactive	inactive		
CC(C)C1(O[C@@H]2O[C@H](CO)[C@@H](O)[C@H](O)[C@H]2O)CC=C(CO)CC1 (stereo partly drawn)	inactive	inactive		
CC1CCC2(C(=O)OC3OC(COC4OC(CO)C(O)C(O)C4O)C(O)C(O)C3O)CCC3(C)C(=CCC4C5(C)CCC(O)C(C)(C(=O)O)C5CCC43C)C2C1(C)O (stereo not drawn)			1.95% [at 9.23 µM]	2.11% [at 9.23 µM]
C=C1CCC2C(C)(C(=O)O)CC(O)CC2(C)C1CC/C(C)=C/C(=O)O (stereo not drawn)	inactive	inactive		
C=C/C=C/[C@@H]1OC[C@H](/C=C/C=C/C)[C@H]1O	inactive	inactive		
CC1(C)C(=O)N2c3ccccc3[C@]3(CC(n4cnc5ccccc5c4=O)C(=O)O3)[C@H]2N1O (stereo partly drawn)	inactive	inactive		
C/C=C(\C)C(=O)O[C@@H](C)[C@H]1CC[C@]2(O)C3CCC4C[C@@H](OC5CC(OC)C(OC6CC(OC)C(OC7CC(OC)C(OC8OC(C)C(OC9OC(CO)C(O)C(O)C9O)C(OC)C8O)C(C)O7)C(C)O6)C(C)O5)CC[C@]4(C)C3[C@H](O)[C@@H](O)[C@]12C (stereo partly drawn)			-6.35% [at 9.23 µM]	-1.09% [at 9.23 µM]
CC(C)CC1(C(=O)OCc2ccc(O[C@@H]3O[C@H](CO)[C@@H](O)[C@H](O)[C@H]3O)cc2)CC(=O)OC(C(=O)O)CC(=O)OCC2OC(O1)C(OC(=O)/C=C/c1ccc(O)cc1)C(O)C2O (stereo partly drawn)			1.01% [at 9.23 µM]	0.208% [at 9.23 µM]
